# tim10-1 inh = growth inhibitors of tim10-1 mutant yeast. S. cerevisiae tim10-1 ts strain growth, BacTiter-Glo, 24 h. inhibition, % at 20 µM. 2.2% of 330,000 active;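 active means inhibition of at least 40%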;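 further: mutant grown at 25 °C; 0% = DMSO wells with yeast and 100% = wells holding no yeast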
# tim23-1 inh = inhibits growth of tim23-1 mutant yeast; S. cerevisiae tim23-1 growth, BacTiter-Glo luminescence, 24 h; inhibition, % at 20 µM; 1.3% of 330,000 active; AID 463212;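 active means growth inhibition of the mutant yeast at or above 50%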;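 further: temperature-sensitive mutant grown at 25 °C; plate controls were DMSO-treated mutant yeast for no effect and medium wells lacking yeast for full effect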
# TIM10 inh = inhibits growth of TIM10 yeast strain; S. cerevisiae TIM10 strain growth, BacTiter-Glo luminescence, 24 h; inhibition, % at 10 µM; 1.4% of 330,000 active;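 active means inhibition of 40% or more at the single tested concentration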;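 further: wild-type TIM10 isogenic control strain grown at permissive 25 °C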
# NLRP3 yeast inh = inhibitors of NALP3 inflammasome in yeast | AID 2825 | 0.39% of 330,000 active | inhibition, % at 10 µM | Yeast reconstituted NLRP3/ASC/caspase-1, beta-gal luminescence, 24 h;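 active means inhibition of 50% or more; inactive means inhibition below 50%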;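 further: plate controls were induced DMSO wells for no effect and uninduced yeast grown without galactose for full effect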
# NALP1 yeast inh = NALP1 inhibition. S. cerevisiae NALP1/ASC/caspase-1 growth, X-gal OD620, 72 h. inhibition, % at 10 µM. 0.61% of 280,000 active; in the data active means inhibition mostly above about 24%, no sharp cut-off; inactive means mostly below about 32%
# tim10-1 conf = tim10-1 yeast growth inhibition, confirmed. S. cerevisiae tim10-1 ts strain growth, BacTiter-Glo, 24 h. AID 463213. shares compounds with tim10-1 inh. inhibition, % at 20 µM. 56% of 7,400 active;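 active means inhibition of yeast growth at or above a set limit in either of two repeat tests at 20 µM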;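 further: tim10-1 mutant grown at permissive 25 °C to find synthetic lethal compounds; 0% = DMSO yeast wells and 100% = medium wells without yeast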
# TIM10 conf = confirmation of TIM10 yeast growth inhibitors. 63% of 4,600 active. S. cerevisiae tim10 strain growth, BacTiter-Glo luminescence, 24 h. shares compounds with TIM10 inh. inhibition, % at 10 µM;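 active means inhibition of yeast growth at or above a set limit in either of two replicates at 10 µM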;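 further: this counterscreen used the strain with wild-type TIM10; 0% = yeast with DMSO and 100% = medium wells lacking yeast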
# * hit, by the source's call; · = no result shown. This is a sample that favours compounds with a hit; in the whole collection about 4% have one here.
SMILES,tim10-1 inh,tim23-1 inh,TIM10 inh,NLRP3 yeast inh,NALP1 yeast inh,tim10-1 conf,TIM10 conf
COc1ccccc1OCc1nc2ccccc2n1C,20.5,15.6,-1.2,28.2,9.9,·,·
CCOc1ccc(NC(=O)CN(C)C(=O)c2c(C)nn(-c3ccccc3)c2Cl)cc1OCC,0.3,6.6,-0.6,8.8,·,·,·
CCOC(=O)c1cnc2ccc(OC)cc2c1Nc1ccc2c(c1)OCCO2,56.3*,48.1,42.7*,22.2,6.0,48.3*,14.4
CC(C)(C)NC(=S)NC(=O)C12CCC3CC(CC(C3)C1)C2,44.5*,33.5,48.9*,28.2,8.3,32.1*,36.5*
O=C(O)CCC(=O)c1ccc2ccc3cccc4ccc1c2c34,38.6,38.2,32.4,22.4,4.9,·,·
Cc1cccc(Cl)c1NNC(=O)Nc1c([N+](=O)[O-])c(C)nn1C,12.9,6.0,0.0,15.4,·,·,·
CCN(CC)CCCCNc1ncc2cc(-c3cc(OC)cc(OC)c3)c(NC(=O)NC(C)(C)C)nc2n1,-9.6,-6.6,2.9,8.0,1.5,·,·
CNc1ccc(/C=C2\CSc3ccccc3C2=O)cc1[N+](=O)[O-],44.7*,29.3,46.5*,22.5,-31.6,40.4*,24.9
Cn1c(Cl)cnc1C1CC(=O)c2cc(Cl)ccc2O1 (stereo not given),65.8*,18.2,72.0*,-7.1,39.9,57.8*,5.2
CSc1ncc(Cl)c(C(=O)NCc2cccnc2)n1,-0.7,-3.8,-5.4,17.6,18.4,·,·
CC(C)n1c(-c2ccc(C(C)(C)C)cc2)n[nH]c1=S,42.6*,46.9,43.5*,16.0,-8.8,35.0*,46.4*
C[C@@H]1CC=C[C@H]2[C@H]1C(=O)N(Cc1ccccc1)[C@H]2c1ccc2ccccc2c1,45.6*,40.2,47.9*,23.5,4.7,47.0*,47.2*
Fc1ccccc1N1CCN(C2CCCN(Cc3cccc(C(F)(F)F)c3)C2)CC1 (stereo not given),11.3,6.4,-1.0,17.8,17.7,·,·
COc1ccc(-n2ccnc2SCC(=O)NC2CCCC2)cc1,9.1,10.4,1.5,4.6,·,·,·
CCC(C)C(=O)Nc1nc(C)c(-c2csc(Nc3ccc(Cl)cc3)n2)s1 (stereo not given),40.4*,41.4,44.5*,7.4,11.0,23.9,29.5
COc1cccc(/C=c2\sc3nc(-c4cccs4)nn3c2=O)c1OC,42.0*,36.5,51.0*,-12.3,13.1,33.1*,1.3
CSc1nnc(-c2cccc(NC(=S)NN)c2)o1,49.0*,5.4,34.2,17.9,6.5,9.1,·
CC(C)Nc1nnc(Sc2ccc(Cl)cc2[N+](=O)[O-])s1,79.4*,47.7,69.1*,28.6,7.7,72.2*,7.8
Cc1ccc(-c2cc3c(N=O)c4ccccc4c-3n[nH]2)cc1,43.0*,38.3,44.2*,4.6,-16.1,10.0,28.6*
CCN(c1ccccc1)S(=O)(=O)c1ccc(OC)c(NC(=O)c2cc(F)c(F)c(F)c2F)c1,0.7,-1.7,6.9,-4.8,·,·,·
CC(=O)c1ccc(-c2ccccc2[C@H]2[C@H]3C=CC[C@@H](C)[C@@H]3C(=O)N2Cc2ccccc2)cc1,45.0*,38.2,42.9*,-1.1,-0.2,30.3*,28.4
N#CCCN(C(=O)COC(=O)c1ccc(S(=O)(=O)Nc2ccccc2)cc1)c1ccccc1,11.3,8.3,9.3,-4.6,19.5,·,·
CCn1c2c(c3cc(Br)ccc31)CCC/C2=N\O,65.6*,29.1,53.9*,18.0,21.9,39.3*,33.9*
CCC(=O)OCCNc1cc(Sc2nc3ccccc3s2)c2nonc2c1[N+](=O)[O-],93.2*,27.5,77.4*,32.0,6.2,91.0*,94.2*
CC(=O)N[C@H]1[C@H](OCc2ccccc2F)O[C@H](COC(C)=O)[C@@H](OC(C)=O)[C@@H]1OC(C)=O,-4.8,-10.7,-4.9,-1.9,·,·,·
SMILES,tim10-1 inh,tim23-1 inh,TIM10 inh,NLRP3 yeast inh,NALP1 yeast inh,tim10-1 conf,TIM10 conf
Cc1ccc(S(=O)(=O)c2nc(Cc3ccccc3)oc2N2CCOCC2)cc1,4.6,15.6,2.2,-1.9,·,·,·
COc1ccc2[nH]c3c(=O)n4c(nc3c2c1)SCC4,44.6*,28.1,40.1*,4.1,6.1,36.6*,17.6
Brc1ccc(-c2cn3c(n2)CCc2ccc4cccnc4c2-3)cc1,46.5*,45.0,37.5,10.5,10.2,31.6*,·
CCCOc1ccc(C(=O)N2CCN(c3ccc(N)cc3Cl)CC2)cc1,48.2*,42.3,32.5,-1.3,-1.1,34.8*,·
C=CCc1c(C)nc(-c2ccccc2)nc1Nc1ccccc1O,46.8*,39.4,63.5*,16.7,33.0,54.1*,54.2*
O=[N+]([O-])c1ccc(-[n+]2ccc3ccccc3c2)c([N+](=O)[O-])c1,57.7*,49.1,49.8*,10.1,·,51.7*,51.8*
CC(C)(C)C(=O)/C=c1\[nH]c(=O)/c(=C\c2ccccc2F)s1,13.7,-1.4,27.3,-2.0,0.7,·,·
CC1=NN(c2ccccc2)C(=O)/C1=C/c1ccc[nH]1,20.1,20.9,21.6,12.2,24.0,·,·
COc1ccc(C(=O)/C=C/c2ccccc2)c(OC)c1,40.2*,26.1,14.4,23.4,-1.1,21.1,·
Cc1[nH]c(=O)c(C(=O)/C=C/c2ccccc2F)c2c1CCCC2,47.0*,41.2,44.0*,14.7,11.7,52.5*,38.5*
Fc1cccc(NC(=S)NCc2ccc(Cl)cc2)c1,37.5,45.7,28.5,-6.0,24.5,·,·
N#C/C(=C\c1ccc([N+](=O)[O-])o1)C(=O)Nc1ccc(F)cc1,54.7*,-106.9,79.1*,-8.5,13.3,46.9*,96.0*
Cc1cccc(NC(=S)N=Nc2c(O)n(CN3CCOCC3)c3ccccc23)c1C,58.8*,35.2,59.3*,29.4,-14.0,35.9*,41.3*
O=C(Nc1ccc(Cl)c([N+](=O)[O-])c1)ONC1=NCCCCC1,78.1*,41.5,54.1*,-6.0,7.0,76.9*,46.0*
CCOC(=O)c1c(N)sc(C(O)(C(F)(F)F)C(F)(F)F)c1-c1ccc(F)cc1,43.0*,40.5,41.2*,-27.3,3.2,20.0,20.5
CO/N=C/c1ccc(Sc2ccccc2N)c([N+](=O)[O-])c1,49.2*,29.3,43.9*,1.9,6.6,35.4*,25.4
Cc1ccc(S(=O)(=O)NCc2ccco2)cc1C,3.2,-4.9,4.7,14.2,24.3,·,·
OC[C@@H](O)[C@@H](O)[C@H](O)[C@H](O)CO,-0.4,3.9,22.6,12.0,·,·,·
O=C(Nc1cccc(Cl)c1)NC1CCCCC1,41.4*,36.2,49.5*,17.4,-3.1,32.5*,22.8
CC[n+]1c(/C=C(\C)SC)sc2ccccc21,1.7,5.9,5.7,3.5,-4.4,·,·
CCC(/C=C1\Sc2ccc(OC)cc2N1CC)=C\c1sc2ccc(OC)cc2[n+]1CCCS(=O)(=O)[O-],50.4*,33.2,44.5*,19.8,3.0,43.3*,12.6

# Compound activity as filed in PubChem.
